# The full list was thinned out, with the strongest signals kept by preference.
# B1: PX9961T-pdi-555-33-555 (Parabacteroides distasonis) (protein)
# chain: FDEETAFQSPTLVYVNTVASLYNNMFKIMGNDRHVYDLNTFSSDEAMLPCRIGDWEDGGLWQNIFLHRWGTMNDLTKNSWDFLYEQIGKCNQSVDKLQAFAEEQPDVEYFKVYLEEVRAVRAFFYYELLDLFARVPLVTSSTTPMSEVKQSERSVVFNFVRSELEEALPYLSDNRSNQKGEYYGRITKPVAYMILAKLALNAEVYADDNWTDGNRPAGKNIKFTVDGKEMNAWEATIAYVDKLEALGYKLQGNFSENFAVANETSVENIFTVPMDPVAYPDAKDYNLVRTRHYDHATAYGQSGWNGSCATVKAMNVFKFGTADEDPRCKLTYFTGEVTGPDGKTIYTEWDGQKVPLKYEPNAPKVYMDASDGLLVKTAGARMAKYEFDQNAQDGGNLHGNDCVIFRFADALLMKAEAKIRLGQNGDDEVNQVRNRVGAKPLQNVTLDTLLDERMLELAWEGVRRQDLIRFGKFTEATVDRYVGVKHFASSLDYQEDKTGYTTVFSIYADILSLNPNLTQNPGY
# What was measured:
# Assay in all cases: glycan array binding signal (z-score within array); higher = stronger binding
# Conditions in all cases: glycan notation: IUPAC condensed, linker removed
# [1] = target: Gal(b1-4)GlcNAc(b1-3)[GlcNAc(b1-6)]Gal(b1-4)GlcNAc
# Summary of the method: (§1)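 Glycan array data came from 3228 arrays in the Consortium for Functional Glycomics database, and only arrays with an available protein sequence were kept. Glycan names were put into IUPAC-condensed notation, and columns mapping to the same glycan were averaged. The binding signal is a within-array Z-score, averaged across arrays of one protein sequence run at different concentrations or buffers and across linkers. A negative Z-score can be read as non-binding.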
# Gal6S(b1-4)Glc6S = target: Gal6S(b1-4)Glc6S
# Summary of the method: as §1
# Glc(a1-6)Glc(a1-6)Glc = target: Glc(a1-6)Glc(a1-6)Glc
# Summary of the method: as §1
# [2] = target: GlcNAc(a1-4)Gal(b1-4)GlcNAc(b1-3)Gal(b1-4)GlcNAc
# Summary of the method: as §1
# [3] = target: GlcNAc(b1-2)Man(a1-3)[GlcNAc(b1-4)][GlcNAc(b1-2)Man(a1-6)]Man(b1-4)GlcNAc(b1-4)GlcNAc
# Summary of the method: as §1
# [4] = target: GlcNAc(b1-3)Gal(b1-4)GlcNAc(b1-3)Gal(b1-4)GlcNAc(b1-2)[GlcNAc(b1-3)Gal(b1-4)GlcNAc(b1-3)Gal(b1-4)GlcNAc(b1-6)]Man(a1-6)[GlcNAc(b1-3)Gal(b1-4)GlcNAc(b1-3)Gal(b1-4)GlcNAc(b1-2)Man(a1-3)]Man(b1-4)GlcNAc(b1-4)[Fuc(a1-6)]GlcNAc
# Summary of the method: as §1
# [5] = target: GlcNAc(b1-3)Gal(b1-4)GlcNAc(b1-3)Gal(b1-4)GlcNAc(b1-3)Gal(b1-4)GlcNAc(b1-3)Gal(b1-4)GlcNAc(b1-2)Man(a1-3)[GlcNAc(b1-3)Gal(b1-4)GlcNAc(b1-3)Gal(b1-4)GlcNAc(b1-3)Gal(b1-4)GlcNAc(b1-3)Gal(b1-4)GlcNAc(b1-2)Man(a1-6)]Man(b1-4)GlcNAc(b1-4)[Fuc(a1-6)]GlcNAc
# Summary of the method: as §1
# [6] = target: GlcNAc(b1-3)Gal(b1-4)GlcNAc(b1-3)Gal(b1-4)GlcNAc(b1-3)Gal(b1-4)GlcNAc(b1-3)Gal(b1-4)GlcNAc(b1-2)[GlcNAc(b1-3)Gal(b1-4)GlcNAc(b1-3)Gal(b1-4)GlcNAc(b1-3)Gal(b1-4)GlcNAc(b1-3)Gal(b1-4)GlcNAc(b1-6)]Man(a1-6)[GlcNAc(b1-3)Gal(b1-4)GlcNAc(b1-3)Gal(b1-4)GlcNAc(b1-3)Gal(b1-4)GlcNAc(b1-3)Gal(b1-4)GlcNAc(b1-2)Man(a1-3)]Man(b1-4)GlcNAc(b1-4)[Fuc(a1-6)]GlcNAc
# Summary of the method: as §1
# Kdn(a2-3)Gal(b1-4)GlcNAc = target: Kdn(a2-3)Gal(b1-4)GlcNAc
# Summary of the method: as §1
# Neu5Ac(a2-3)Gal = target: Neu5Ac(a2-3)Gal
# Summary of the method: as §1
# [7] = target: Neu5Ac(a2-3)Gal(b1-3)GlcNAc(b1-2)Man
# Summary of the method: as §1
# [8] = target: Neu5Ac(a2-3)Gal(b1-3)[Fuc(a1-4)]GlcNAc(b1-3)Gal(b1-4)[Fuc(a1-3)]GlcNAc
# Summary of the method: as §1
# [9] = target: Neu5Ac(a2-3)Gal(b1-3)[Neu5Ac(a2-6)]GalNAc
# Summary of the method: as §1
# [10] = target: Neu5Ac(a2-3)Gal(b1-4)GlcNAc(b1-3)Gal(b1-4)GlcNAc(b1-3)Gal(b1-4)GlcNAc(b1-2)Man(a1-3)[Neu5Ac(a2-3)Gal(b1-4)GlcNAc(b1-3)Gal(b1-4)GlcNAc(b1-3)Gal(b1-4)GlcNAc(b1-2)Man(a1-6)]GalNAc
# Summary of the method: as §1
# [11] = target: Neu5Ac(a2-3)Gal(b1-4)GlcNAc(b1-3)Gal(b1-4)[Fuc(a1-3)]GlcNAc
# Summary of the method: as §1
# [12] = target: Neu5Ac(a2-3)Gal(b1-4)GlcNAc(b1-6)[Neu5Ac(a2-3)Gal(b1-3)]GalNAc
# Summary of the method: as §1
# [13] = target: Neu5Ac(a2-3)Gal(b1-4)[Fuc(a1-3)]GlcNAc(b1-3)GalNAc
# Summary of the method: as §1
# [14] = target: Neu5Ac(a2-3)Gal(b1-4)[Fuc(a1-3)]GlcNAc(b1-6)[Gal(b1-3)]GalNAc
# Summary of the method: as §1
# [15] = target: Neu5Ac(a2-3)[GalNAc(b1-4)]Gal(b1-4)Glc
# Summary of the method: as §1
# [16] = target: Neu5Ac(a2-6)Gal(b1-4)GlcNAc(b1-2)Man(a1-3)[Neu5Ac(a2-6)Gal(b1-4)GlcNAc(b1-2)Man(a1-6)]Man(b1-4)GlcNAc(b1-4)[Fuc(a1-6)]GlcNAc
# Summary of the method: as §1
# [17] = target: Neu5Ac(a2-6)Gal(b1-4)GlcNAc(b1-3)Gal(b1-4)GlcNAc(b1-3)Gal(b1-4)GlcNAc(b1-2)Man(a1-3)[Neu5Ac(a2-6)Gal(b1-4)GlcNAc(b1-3)Gal(b1-4)GlcNAc(b1-3)Gal(b1-4)GlcNAc(b1-2)Man(a1-6)]GalNAc
# Summary of the method: as §1
# [18] = target: Neu5Ac(a2-6)Gal(b1-4)GlcNAc(b1-3)Gal(b1-4)GlcNAc(b1-3)[Neu5Ac(a2-6)Gal(b1-4)GlcNAc(b1-3)Gal(b1-4)GlcNAc(b1-6)]GalNAc
# Summary of the method: as §1
# [19] = target: Neu5Ac(a2-8)Neu5Gc(a2-3)Gal(b1-4)GlcNAc
# Summary of the method: as §1
# [20] = target: Neu5Gc(a2-3)Gal(b1-4)[Fuc(a1-3)]GlcNAc
# Summary of the method: as §1
binder,measurement,setting,value
B1,glycan array binding signal (z-score),[1],-0.222
same,glycan array binding signal (z-score),Gal6S(b1-4)Glc6S,-0.372
same,glycan array binding signal (z-score),Glc(a1-6)Glc(a1-6)Glc,0.357
same,glycan array binding signal (z-score),[2],-0.402
same,glycan array binding signal (z-score),[3],-0.416
same,glycan array binding signal (z-score),[4],-0.298
same,glycan array binding signal (z-score),[5],0.229
same,glycan array binding signal (z-score),[6],-0.523
same,glycan array binding signal (z-score),Kdn(a2-3)Gal(b1-4)GlcNAc,-0.683
same,glycan array binding signal (z-score),Neu5Ac(a2-3)Gal,-0.213
same,glycan array binding signal (z-score),[7],-0.451
same,glycan array binding signal (z-score),[8],-0.031
same,glycan array binding signal (z-score),[9],-0.194
same,glycan array binding signal (z-score),[10],1.63
same,glycan array binding signal (z-score),[11],-0.528
same,glycan array binding signal (z-score),[12],1.08
same,glycan array binding signal (z-score),[13],1.68
same,glycan array binding signal (z-score),[14],-0.177
same,glycan array binding signal (z-score),[15],1.56
same,glycan array binding signal (z-score),[16],-0.612
same,glycan array binding signal (z-score),[17],0.737
same,glycan array binding signal (z-score),[18],1.82
same,glycan array binding signal (z-score),[19],20.7
same,glycan array binding signal (z-score),[20],0.358

# Source: the supplement of paper PMC8728848
